These results are taken from ChEMBL document CHEMBL4513216, “Probing the Open Global Health Chemical Diversity Library for Multistage-Active Starting Points for Next-Generation Antimalarials” (ACS Infect Dis, 2020).

The whole screen tested about 68,000 compounds, of which about 2,700 (4%) showed an effect of 50% or more. Only a selection was taken, and strong results are over-represented in it overall.

The test system of the test is Plasmodium berghei. The test can be described thus: Screen against P. berghei liver stage (PbLuc), transformed with Luciferase, at 2uM. It is filed as functional, HepG2. The conditions noted are these: tested at 2 uM.
In the case of `Cc1ccc(CN2C[C@@H](OCc3ccccn3)[C@H]3COC[C@H]32)o1`, the INHIBITION is -4.92%.
The figure for `Cc1cc(C)n(CC2CCCN2C(=O)Cc2c(C)nn(C)c2C)n1` (configuration not stated) is -15.05%.
With `Cc1cc(C(=O)NC2CCN(CC(N)=O)CC2)nn1C(C)(C)C`, the INHIBITION turned out to be 61.06%.
The figure for `O=C1NCCCC12CCN(c1nc3c(c(C(F)(F)F)n1)CCCC3)C2` (configuration not stated) is 1.42%; for `Cc1oc(NC(=O)C(C)N2CCN(C(=O)C3CC3)CC2)c(C#N)c1C` (configuration not stated) it is 30.59%; for `CCc1ncncc1C(=O)NCCNS(=O)(=O)c1ccc(C)cc1` it is -41.64%.
In the case of `CCCS(=O)(=O)N1Cc2c(ncn2Cc2ccccc2)C[C@H]1C(=O)OC`, the INHIBITION is 39.73%.
With `CCOCC(=O)N1CCC2(CC1)COC(COCc1ccccn1)C2` (configuration not stated) the figure was 18.05%.
In the case of `COc1ccccc1C(=O)N1CCN(C(=O)CCn2ccnc2)CC1`, the INHIBITION is reported as 51.4%.
The figure for `NC(=O)CN1C(=O)CO[C@H]2CN(Cc3ccc(F)c(F)c3)C[C@H]21` is 27.65%.
Take `O=C(NC(c1ccc(Cl)cc1)c1cccnc1)C1CC1` (configuration not stated): the INHIBITION is listed as -58.01%.
The figure for `O=C(c1ccc[nH]1)N1CCc2ccc(S(=O)(=O)N3CCOCC3)cc2C1` is -19.95%; for `COc1cc(C)ccc1S(=O)(=O)N1CC[C@](C)(O)[C@H](C)C1` it is -11.41%; for `CN(Cc1ccco1)[C@@H]1CN(Cc2ccncc2)C[C@@H]2CCCO[C@@H]21` it is 60.93%.
With `CCCn1nc(C2CCNCC2)n(Cc2ccccc2)c1=O` the figure was 26.92%; with `Cn1c(CC2CCS(=O)(=O)C2)nnc1SCCOc1ccccc1F` (configuration not stated), 7.08%; with `COc1cccc(S(=O)(=O)Cc2cc(C)on2)c1`, 57.59%.
The figure for `CCC1CN(C(=O)c2csc3nc(-c4ccc(Cl)cc4)cn23)CCN1` (configuration not stated) is 22.83%; for `Cc1nc(CC(=O)N2CCCC2Cn2cccn2)cs1` (configuration not stated) it is 34.53%.
Take `c1cnn(CC2CN(Cc3nc(C4CC4)no3)CCO2)c1` (configuration not stated): the INHIBITION was 9.41%.
With `O=C(C1CC=CC1)N1C[C@H]2CN(Cc3ccncc3)C(=O)[C@H]2C1` the figure was 30.57%; with `CN(C)c1cc(C(=O)N2CCCC2)ccn1`, -18.23%; with `COc1cc(S(=O)(=O)N2CCc3ccc(Cl)cc32)cc(C(=O)O)c1OC`, 6.3%.
The figure for `Cc1ccccc1N1CCN(C(=O)CCc2nncn2C)C(C)C1` (configuration not stated) is -38.81%; for `OC(CN1CCN(CC2CC2)CC1)c1ccc(Br)cc1` (configuration not stated) it is 50.32%.
For the molecule `CNC(=O)CN1CC[C@H]2CN(C(=O)c3cccc(C)c3)C[C@H]2C1`, the INHIBITION was found to be 30.63%.
The figure for `Cc1ccn2c(F)c(C(=O)N3CCC4(CCC(=O)N(C)C4)CC3)nc2c1` is 6.81%; for `CCc1cc(NC(=O)C(c2cccc(F)c2)N2CCOCC2)[nH]n1` (configuration not stated) it is 35.36%.
The figure for `O=C(CCN1CCOC1=O)Nc1cnn(-c2ccccc2Cl)c1` is 51.46%.
With `CCc1nc(CN(C)c2nccc(N3CCCC(O)C3)n2)no1` (configuration not stated), the INHIBITION is on record as 11.38%.
With `CCOC(=O)CN1C(=O)CN(S(C)(=O)=O)CCC(OC)c2ccccc21` (configuration not stated) the figure was 12.44%; with `CC(C)NC(=O)N1CCC2(CC(C(=O)NCc3cccnc3)=NO2)C1` (configuration not stated), -7.01%.
With `CN(C)c1ccc(NC(=O)NCc2ccccn2)cn1` the figure was 17.39%.
The figure for `COC(=O)c1sc(C(NC(=O)c2ccccc2)C2CC2)nc1C` (configuration not stated) is -13.12%; for `CN(CC(=O)NC(C)(C)C)Cc1nc(-c2ccccc2)c[nH]1` it is -20.91%.
Take `CC(C)c1nc(CN(C)C2CCN(CCn3cc(C#N)cn3)C2)no1` (configuration not stated): the INHIBITION is on record as 60.09%.
In the case of `CS(=O)(=O)c1snnc1C1CCN(Cc2ccc3nccnc3c2)CC1`, the INHIBITION was 28.67%.
The figure for `COC(=O)Cn1c(=O)[nH]c2cn(-c3ccc(F)cc3)c(=O)n21` is -3.97%.
With `CNc1ncc(C(=O)N2CCOC(C(=O)NC3CCCC3)C2)cn1` (configuration not stated) the figure was 8.75%; with `CCc1ccc(CN2CCc3[nH]nc(C(=O)N4CCNC(=O)C4)c3C2)o1`, -15.83%.
In the case of `Cc1ccc(S(=O)(=O)N2CCC(Oc3ccccn3)CC2)c(C)c1`, the INHIBITION is 56.24%.
The figure for `CC(C)NC(=O)N1CCOC2(CCCN(c3cccc(C#N)c3)C2)C1` (configuration not stated) is 24.82%.
For `CC(C)(C)NC(=O)C1(Cc2ccccc2-c2ccncc2)CCOCC1`, the INHIBITION turned out to be 16.55%.
The figure for `O=C(NCc1cccnc1)Nc1cc(C(F)(F)F)c[nH]c1=O` is -13.92%.
The figure for `O=C1[C@H]2CN(Cc3ccc(F)cc3)C[C@H]2CN1c1cncnc1` is -20.89%; for `COc1cc(C(=O)N(C)Cc2nccn2CC(F)(F)F)ccc1C` it is -5.68%; for `O=C(NCCc1ccco1)Nc1cc(C(F)(F)F)c[nH]c1=O` it is -6.16%.
With `CN(C)CCCC(=O)NC1CC(C)(C)Cc2nc(C(C)(C)C)ncc21` (configuration not stated), the INHIBITION was determined as 35.56%.
With `Clc1ccc(C2(CNC3=NCCN3)CCCC2)cc1` the figure was 6.85%; with `CCOCc1nc2c(c(N3CCCn4nc(C)cc4C3)n1)CCNCC2`, -31.55%; with `COc1ccc(Cl)cc1CN(C)CC(=O)Nc1ccnn1C(C)C1CC1` (configuration not stated), -13.72%.
The figure for `COc1ccc2c(c1)CN(Cc1nc3c(cnn3C)c(=O)[nH]1)CC2` is 27.55%.
